# Screening data as filed in PubChem BioAssay.
# The entries come from a sample that favours hits as a whole.
# LMNA splice mod = modulators of lamin A splicing; HeLa LMNA splicing GFP/RFP minigene ratio, 48 h; Potency, µM (series often up to 46.1 µM), usual class: inhibitors; hit rate 0.01% among 200,000; active = well fitted inhibition curve with a large enough effect in the signal ratio, with a control signal flat, not every such curve was filed as active; inconclusive = small, poorly fitted or top-dose-only effect, or effect the other way, or a change in a side signal; the % refers to the signal ratio
#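 S3 HeLa stable clones carrying a lamin A-EGFP splicing minigene plus DsRed2 were seeded at 600 cells/well in Opti-MEM with 2% FBS, pin-dosed and incubated 48 h at 37°C. Acumen cytometry (488 nm) gave the GFP/RFP total-intensity ratio.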
# IMPase cell inh = IMPase inhibition in cells | CHO-M1 cells, IP1 accumulation, HTRF TR-FRET ratio | inhibition (IP1 accumulation), % at 46.1 µM | 120,000 tested, under 10 active | P97697 | AID 901; active = well fitted curve in the direction sought with a large enough effect in the signal ratio, not every such curve was filed as active; inconclusive = small, poorly fitted or top-dose-only effect, or a change in a side signal; inactive = no such curve, though single readings can be large or run the other way; the % refers to the signal ratio;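 note: cells stimulated with carbachol in lithium chloride buffer; higher means more IMPase inhibition seen as more IP1 and lower FRET ratio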
# Target sequence (P97697 whole entry, looked up): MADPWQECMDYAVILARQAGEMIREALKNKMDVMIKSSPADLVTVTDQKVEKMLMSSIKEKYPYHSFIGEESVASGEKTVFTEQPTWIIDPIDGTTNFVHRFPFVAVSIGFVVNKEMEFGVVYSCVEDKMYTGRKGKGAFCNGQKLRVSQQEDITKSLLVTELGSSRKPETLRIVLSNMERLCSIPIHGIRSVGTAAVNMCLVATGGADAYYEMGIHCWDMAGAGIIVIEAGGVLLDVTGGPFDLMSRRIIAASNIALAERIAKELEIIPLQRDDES
#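 CHO-M1 cells (CHO stably expressing M1 receptor), compound up to 46 uM final, stimulated with carbachol (50 uM as added) in buffer with 50mM LiCl, pH 7.4, 30 min at 37C. Cytosolic IP1 read by TR-FRET; AC50 from Hill fits.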
# PNC assembly inh = blocks assembly of the perinucleolar compartment; hit rate 3.1% among 140,000; activity change (PNC), negative = inhibition, % at 10 µM; PC3M PTB-GFP, PNC prevalence imaging, 16 h; active compounds read low;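 active = readout at or below -70, meaning at least 70% loss of cells showing the perinucleolar compartment, a nuclear body marking cancer cells; inconclusive = readout between -30 and a set limit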
#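 PC3M cells stably expressing PTB-GFP, 750–1000 cells/well, treated 16 h at 37 °C with compound (23 nl of library stock), in duplicate. After paraformaldehyde fixation and Hoechst stain, imaged at 20x; PNC prevalence scored by image analysis.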
# A number is an active result; – = inactive; ? = inconclusive; · = no result shown; ! = not active in a repeat; [ ] = another dose, or the depositor's remark.
SMILES,LMNA splice mod,IMPase cell inh,PNC assembly inh
CC(C)(C)c1ccc(C(=O)Nc2ccc(NC(=O)c3ccc(Cl)c(Cl)c3)cc2)cc1,·,–,·
COCC(C)NCc1ccccc1C (stereo not given),–,–,–
C=CCN1C(=O)C(Cc2ccc(OC)cc2)S/C1=N/N=C/c1ccco1 (stereo not given),–,–,–
CCOC(=O)c1c(C)[nH]c(CCC(=O)NC(C)c2ccccc2)c1C (stereo not given),–,·,·
COc1ccc2nc(SCC(=O)Nc3ccccc3)[nH]c2c1,?,·,-107
O=S(=O)(c1ccc(Oc2ccc(S(=O)(=O)N3CCOCC3)cc2)cc1)N1CCOCC1,?,–,–
CCOC(=O)c1ccc(NC(=O)c2cnc3c(-c4ccc(F)cc4)c(C)nn3c2C)cc1,–,·,·
COc1nc2ccccc2c(=O)n1OCC(C)C,–,–,-82
COc1ccccc1NC(=O)CN(Cc1ccco1)C(=O)c1cc2ccccc2o1,–,·,·
O=C1OCCC1Sc1nnc(-c2ccc(Br)cc2)o1 (stereo not given),–,–,–
Cc1cccc2sc(NC(=O)C3CCCN(S(=O)(=O)c4cccc5nonc45)C3)nc12 (stereo not given),–,–,-100
Clc1ccc(Cc2nc(-c3cccnc3)no2)cc1,–,–,-93
COc1ccc(NC(c2ccc(F)cc2)c2nnc(-c3ccccc3Cl)o2)cc1Cl (stereo not given),·,–,·
CCOc1ccc(-c2nn(CC(=O)NC3CCCC3)c3c2cnc2ccc(C)cc23)cc1,–,·,·
Cc1cc(C(=O)O)ccc1[C@H](N)C(=O)O,·,–,·
COc1cc(NS(=O)(=O)c2ccc(NC(C)=O)cc2)nc(OC)n1,–,–,–
CCOc1ccc(-c2nc(SCC(=O)NCCCOC)c(-c3ccccc3)[nH]2)cc1,·,–,·
Cc1nc2ccccn2c1C(=O)/C=C/c1ccc(F)cc1,?,–,-94.8
CCOC(=O)C1=C(C)N=C2SC(C)C(=O)N2C1c1ccc(OC(C)=O)c(OC)c1 (stereo not given),–,–,-100
O=C(Cn1c(C(=O)NCC2CCCO2)cc2sccc21)c1ccccc1 (stereo not given),–,–,–
CCOC(=O)c1ccc2nc(Nc3nc4ccc(F)cc4s3)sc2c1,–,·,-107
COc1ccccc1NC(=O)c1ccc(NS(=O)(=O)c2ccc(F)c(F)c2F)cc1,?,·,-121
CCC1CSC(Nc2ccc(C(=O)/C=C/c3ccc(OC)c(OC)c3)cc2)=N1 (stereo not given),?,·,–
Cc1nc2cc(Nc3ccncc3)ccc2s1,–,·,·
Cc1ccc(N2C(=O)c3cccc4c(N5CCN(C)CC5)ccc(c34)C2=O)c2cccnc12,?,–,-83
SMILES,LMNA splice mod,IMPase cell inh,PNC assembly inh
CCS(=O)(=O)N1CCC(C(=O)NCC2CCCO2)CC1 (stereo not given),–,–,?
CC(Nc1cccc(F)c1)C(=O)Nc1ccc(S(N)(=O)=O)cc1 (stereo not given),–,·,·
CCOC(=O)c1[nH]c2c(c1C)C(=O)CC(c1ccco1)C2 (stereo not given),?,–,-108
Cc1c(C)n(C)c2ccc(C(=O)NCc3cccs3)cc12,–,–,-119
COc1ccc(-c2nc3ccccc3n2Cc2ccc(C)cc2)cc1,?,–,-82
COc1cccc(C(=O)Nc2c(C(=O)N3CCN(c4ccc(F)cc4)CC3)oc3ccccc23)c1,–,·,·
O=C(O)CCCCCn1c(SCC(=O)Nc2ccc(F)cc2)nc2ccsc2c1=O,–[9.22 µM],·,·
Cc1ccc(/C=C/c2nc3ccccc3n2S(=O)(=O)c2cccc(Cl)c2)cc1,–,·,·
Cc1c(C(=O)OCCOC(C)C)[nH]c2c1C(=O)CC(c1ccco1)C2 (stereo not given),–,–,-91
Cc1cccc(NC(=O)c2oc3ccc(S(=O)(=O)N(C)C4CCCCC4)cc3c2C)c1C,–,·,·
Cc1cccc(NC(=S)N(CCN(C)C)Cc2cc3cc(C)cc(C)c3[nH]c2=O)c1,–,–,–
CCOC(=O)c1sc(=S)n(-c2ccccc2)c1N,–,–,–
COC(=O)c1ccc(N2CCN(C(C)=O)CC2)c(NC(=O)c2cccnc2)c1,–,·,·
O=C(NC1CC(=O)N(c2ccc(Cl)cc2)C1)c1ccc(S(=O)(=O)N2CCCC2)cc1 (stereo not given),–,·,·
COC(=O)c1ccccc1NC(=O)NCC1CCCO1 (stereo not given),–,–,-122
CCC1CCCCN1S(=O)(=O)c1ccc(N2CCCCS2(=O)=O)cc1 (stereo not given),–,·,·
Cc1ccc(S(=O)(=O)c2c(C)nn(-c3ccccc3)c2OC(=O)c2ccccc2F)cc1,·,–,·
Cc1cccc(C(c2sc3nc(-c4ccco4)nn3c2O)N2CCN(c3ccccc3F)CC2)c1 (stereo not given),–,·,·
CC(C)(C)NC(=O)Cn1c(SCC(N)=O)nc2ccccc21,–,–,–
CSc1ccc(CCNC(=O)c2c(C)oc3ncn(C)c(=O)c23)cc1,–,·,·
CCOc1cc(Cn2c(-c3ccc(O)c(OCC)c3)nc3ccccc32)ccc1O,–,·,·
COC(=O)c1ccc(OCC2c3cc(OC)c(OC)cc3CCN2C(=O)C2CC2)cc1 (stereo not given),–,–,–
O=S(=O)(Nc1cc(Sc2cccc3cccnc23)c(O)c2ccccc12)c1ccc(F)cc1,?,·,-118.2
N#C/C(=C\c1ccc(Cl)cc1)C(=O)NCC1CCCO1 (stereo not given),·,–,·
O=c1c2c(nc3nc(Cc4ccccc4)[nH]n13)CCC2,–,–,-90
SMILES,LMNA splice mod,IMPase cell inh,PNC assembly inh
Cc1ccc2nc(-c3ccccc3Cl)cc(C(=O)Nc3cc(C)on3)c2c1,?,–,–
CCOC(=O)c1cccc(NC(=O)c2cc3c(=O)n(Cc4cccnc4)ccc3nc2C)c1,–,·,·
COc1ccc(NC(=O)CSc2ccccc2)cc1S(=O)(=O)N1CCCCC1,?,·,-81
COc1ccc(N2CCN(C(=O)CCn3cnc4onc(-c5ccc(F)cc5)c4c3=O)CC2)cc1,–,·,·
O=C(Nc1ccc(S(=O)(=O)N2CCCC2)cc1)C1COc2ccccc2O1 (stereo not given),–,–,-90
CCOc1ccc(NC(=O)c2cnc3sc(N4CCOCC4)nn3c2=O)cc1,–,·,·
CCCS(=O)(=O)N1CC(=O)N(c2ccc(C)c(Cl)c2)C(C)(C(=O)NC2CCCCCC2)C1 (stereo not given),–,·,·
O=C(NCc1ccccn1)c1ccc(Cn2cc(Br)cn2)o1,–,–[1.84 µM],–
Cn1c(NC(=O)/C=C/c2ccco2)cc(=O)n(C)c1=O,–,·,-121
COc1cc(NC(=O)N2CCC(CN3CCOCC3)CC2)cc(OC)c1OC,–,·,·
COc1cccc(NC(=O)C(=O)NCCc2sc(-c3cccc(C)c3)nc2C)c1,–,·,·
COc1ccc(NC(=O)C2=C(C)Nc3nc(CCCO)nn3C2c2ccc(O)cc2)cc1 (stereo not given),–,·,·
CCCCOc1cc(C(=O)NCCN(CC)CC)c2ccccc2n1,?,–,-115!
O=C(CSc1oc(-c2ccco2)nc1S(=O)(=O)c1ccccc1)NCC1CCCO1 (stereo not given),–,–,–
Cc1cccc(NC(=S)N(CCN(C)C)Cc2cc3cccc(C)c3[nH]c2=O)c1,–,–,-100
CCOc1ccc(-c2cc3c(=O)n(CC(=O)NCc4ccc(C)cc4)ccn3n2)cc1,–,·,·
CC1CCCC(C)N1C(=O)CSc1nnc(CSc2ncccn2)n1C (stereo not given),–,–,-100
